In PubChem BioAssay AID1307 (SRMLSC, 2008):
Out of some 1,200 compounds screened, fewer than 10 were called active.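 How the source made its calls: active means inhibition reaching a set limit at one or more tested concentrations; inactive means inhibition under that limit at every dose.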 These entries were drawn from the full list. Measured potencies and affinities stand elsewhere.

Experiment: RAM pathway signaling blockade in S. cerevisiae – dose response (AID 1307);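 further: 0% = DMSO vehicle wells and 100% = 10 µM 1-NA-PP1 control; higher inhibition means more yeast growth since RAM block rescues cells from 5-FOA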
Details: S. cerevisiae RAM network URA3 reporter, 5-FOA growth OD615, active compounds read high, yeast express analog-sensitive mutant Cbk1 kinase; at 100 µM unless noted

Max inhibition, inactive:
Cc1[nH]c2ccccc2c1/C=C/c1nc2ccccc2c(=O)n1-c1ccc([N+](=O)[O-])cc1 6.44%, N#Cc1nc(COc2ccccc2)oc1N1CCN(c2cccc(Cl)c2)CC1 3.36% [at 50 µM], O=C(COC(=O)c1ccc(-c2ccccc2)cc1)Nc1ccccc1-c1ccccc1 4.8% [at 50 µM], CC(C)(C)OC(=O)NCCCCCNC(=O)c1[nH]cnc1C(=O)N[C@@H](Cc1ccccc1)C(=O)OCc1ccccc1 6.61%, CCOc1ccc(NS(=O)(=O)c2ccc(NC(=S)NC(=O)CC(C)C)cc2)cc1 3.65% [at 0.196 µM], COc1cc(CC(NC(C)=O)C(=O)NC2CCN(c3c(Cc4ccccc4)c(C)nc4ncnn34)CC2)cc(OC)c1 (stereo not given) 3.02% [at 25 µM], O=C(/C=C/c1ccccc1)N1CCN(c2cccc(Cl)n2)CC1 6.02%, CCOC(=O)c1c(C)[nH]c(C(=O)C(C)Sc2ccc(Cl)cc2)c1C (stereo not given) 2.41% [at 12.5 µM], O=C(CSCc1ccc(Cl)cc1)Nc1cccc(C(=O)Nc2ccccc2C(=O)O)c1 1.32% [at 0.196 µM], CCOc1ccc(NC(=O)CSc2nnc(-c3ccccc3Cl)n2Cc2ccco2)cc1 1.32% [at 0.782 µM], C=CCN1C(=O)C(Cc2ccc(C)cc2)S/C1=N/N=C/c1ccco1 (stereo not given) 6.91%, CC(=O)c1cc(C(=O)c2ccccc2)sc1Nc1ccccc1 6.93%, CCOC(=O)c1c(-c2cccc([N+](=O)[O-])c2)csc1NC(=O)CCCOc1ccccc1OC 2.67% [at 50 µM], COc1ccc(CN(CCC(c2ccccc2)c2ccco2)C(=O)c2ccco2)cc1 (stereo not given) 4.81% [at 6.25 µM], COc1ccccc1NC(=O)C(Sc1ccccc1)c1ccccc1 (stereo not given) 2.18% [at 50 µM], CCOC(=O)/C(=C/c1ccc(N2CCC(c3ccccc3)=N2)cc1)C(C)=O 3.75%, O=C(COC(=O)C1(c2ccccc2F)CCCC1)Nc1ncc(C(F)(F)F)cc1Cl 2.79% [at 0.196 µM], CCOC(=O)c1cnc(SC)nc1Oc1cccc(NC(=O)c2ccc(C)cc2)c1 5.83% [at 50 µM], CCCC(CCC)=NNc1ccc(S(=O)(=O)Nc2ccccc2OC)cc1[N+](=O)[O-] 3.78% [at 0.391 µM], Cc1cccc(COCC(Cc2ccccc2)N2CCN(C(=O)c3ccc(C(F)(F)F)cc3)CCC2=O)c1 (stereo not given) 3.28% [at 0.782 µM], Cc1ccc(NC(=O)COC(=O)CCC(=O)c2ccc(C(C)(C)C)cc2)c([N+](=O)[O-])c1 2.67% [at 0.196 µM], CCOC(=O)c1sc(NC(=O)CCCn2nc([N+](=O)[O-])cc2C)c(C(=O)OCC)c1C 4.45% [at 0.782 µM], CCCCCCCCNC(=O)/C(C#N)=C/c1ccc(SC)cc1 5.43%, CCOC(=O)C(C)(C)N(Cc1cccc(C)c1)S(=O)(=O)c1cccc([N+](=O)[O-])c1 2.41% [at 50 µM], O=C(Nc1ccccc1-c1nnc(SCc2ccccc2)o1)c1ccccc1 4.39% [at 3.125 µM], Cc1ccc(-n2c(O)c(/C=N/c3ncn[nH]3)c3ccccc3c2=O)cc1 10.6%, COc1ccc(/C=C(\C#N)C(=O)NCCc2ccccc2)cc1OCc1ccccc1 4.42% [at 1.563 µM], CCOC(=O)C1=C(c2ccccc2)N=c2s/c(=C\c3cc(OC)c(OC)c(OC)c3)c(=O)n2C1c1cccs1 (stereo not given) 14.2%, O=C(COC(=O)c1cc(Cl)ccc1[N+](=O)[O-])NCc1ccc(Cl)cc1Cl 4.62% [at 1.563 µM], C=CCSc1nnc(CCCCCN2C(=O)c3cccc4cccc(c34)C2=O)o1 6.81%, Cc1ccc(/C=C/c2ccc(=O)n(Cc3ccccc3Cl)n2)cc1 3.92% [at 3.125 µM], O=C(/C=C/c1cccc(C(F)(F)F)c1)Nc1cccc(C(F)(F)F)c1 2.77% [at 12.5 µM], COc1ccc(C(=O)/C=C/c2ccc(OC)c(COc3ccccc3F)c2)cc1 3.26% [at 12.5 µM], S=C(NCCC(c1ccccc1)c1ccccc1)Nc1ccccc1Cl 2.81%, Cc1ccc(NC(=O)Cc2ccc(Cl)c(Cl)c2)cc1S(=O)(=O)N(C)C 1.65%, CCN(CC)S(=O)(=O)c1cccc(C(=O)OCC(=O)c2ccc3c(c2)OCCO3)c1 3.81% [at 6.25 µM], CC(C)Cn1c(N)c(-c2nc(C(C)C)c(C(=O)c3ccccc3F)s2)c(=O)n(C)c1=O 7.65%, COc1cccc(CN(Cc2ccccc2F)S(=O)(=O)c2ccc(S(=O)(=O)NCc3ccccc3)cc2)c1 4.33%, COc1cccc(CN(Cc2ccco2)C(c2ccc(F)cc2)c2nnnn2C(C)(C)C)c1 (stereo not given) 5.18%, O=C(COC(=O)c1ccc(CSc2ccc(Cl)cc2)cc1)Nc1ccccc1 4.59%, CCOC(=O)c1c(-c2ccc(OC)cc2)csc1NC(=O)CSc1ccccc1 5.06%, C=C(C)CNC(=S)Nc1nc2c(cc1C(=O)OCC)CCCC2 2.44% [at 25 µM], COC(=O)c1cc(=O)n(CCc2ccccc2)c(=Nc2ccc(F)cc2)s1 4.08% [at 50 µM], O=C(O)CSc1nc(-c2ccc(Cl)cc2)nc2c1oc1ccccc12 6.31% [at 50 µM], COc1ccc(OC)c(NC(=O)C(Sc2ccccc2)c2ccccc2)c1 (stereo not given) 4.44% [at 50 µM], O=C(Nc1ccccc1-c1nnc(SCc2ccccc2Cl)o1)c1ccccc1 2.67% [at 50 µM], Cc1ccccc1N1C(=O)CC1(C#N)c1ccc(OCc2ccccc2)cc1 (stereo not given) 3.12% [at 50 µM], O=C(CC12CC3CC(CC(C3)C1)C2)NC(=S)NCc1ccco1 5.22% [at 50 µM], Cc1ccc(Cl)cc1N1CCN(S(=O)(=O)c2ccc3[nH]c(=O)c(=O)[nH]c3c2)CC1 4.39%, O=C(CCCSc1nc2ccccc2[nH]1)Nc1nnc(-c2ccccc2)o1 1.46% [at 1.563 µM], Cc1cc(NC(=O)COC(=O)C(Nc2ccc(C(F)(F)F)cc2Cl)C(C)C)no1 (stereo not given) 3.28% [at 12.5 µM], Cc1ccccc1NC(=O)CCCSc1nc2ccccc2s1 1.4% [at 25 µM], O=C(OC(C(=O)Nc1cccc(C(F)(F)F)c1)c1ccccc1)C1CCCCC1 (stereo not given) 3.65% [at 50 µM], C=CCOc1c(Br)cc(CNc2ccc(NC(=O)C(C)C)c(OC)c2)cc1OCC 2.15% [at 3.125 µM], COc1ccccc1-n1c(COc2ccccc2-c2ccccc2)nnc1SCC(=O)c1c(N)n(C)c(=O)n(C)c1=O 11.9%, COc1ccc(Br)cc1C(=O)Nc1ccccc1-c1ccccc1 6.2% [at 50 µM], CCCC[C@@H]1C[C@H]1[C@@H](NC(=O)c1ccccc1)c1ccccc1C(F)(F)F 3.06%, CCOc1ccccc1NC(=O)C(OC(=O)c1cc(C)oc1C)c1ccccc1 (stereo not given) 4.82%, Cc1ccccc1Oc1ccc(-c2nc(N)nc(N)n2)cc1 3.9%, O=S(=O)(c1ccccc1F)N(Cc1ccco1)Cc1nnc(-c2ccccc2Br)o1 2.49% [at 1.563 µM], Cc1ccc(C)c(N2CCN(C(=O)c3ccc(Cn4c(=S)[nH]c5ccc(N6CCOCC6)cc5c4=O)cc3)CC2)c1 5.67%, CCOC(=O)C(C)Sc1nc2c(c(-c3cccs3)c1C#N)CCC2 (stereo not given) 3.89% [at 50 µM], Cc1ccc(OCc2nnc(SCC(=O)Nc3ccc4c(c3)OCCO4)n2Cc2ccco2)cc1 0.12% [at 0.782 µM], COC(=O)c1ccc(CSc2nc(-c3ccco3)cc(C(F)(F)F)n2)o1 5.27%, CCCCOc1nc2ccccc2nc1C(C#N)C(=O)NC1CCCCC1 (stereo not given) 4.45%, COc1ccc(-c2ccc(-c3noc(C4CCCCC4)n3)c(OC)n2)cc1 3.89% [at 50 µM], O=C(CSc1nc2ccccc2s1)CSc1nc2ccccc2s1 5.31%, O=C(Nc1ccccc1Cl)c1cccc(COc2cc(Cl)ccc2Cl)c1 2.59%, COc1ccc(Cc2nc(-c3ccc(-n4cccc4)cc3)no2)cc1OC 5.67%, CCCCOc1cccc(C(=O)NC(=S)Nc2cccc(C(F)(F)F)c2)c1 4.25%
